A350 autofl: qHTS Assay for Spectroscopic Profiling in A350 Spectral Region. AID 590, 2007. max dye-equivalent concentration, M. 59,000 tested, 11% active. Compound autofluorescence, 340/450 nm, Alexa 350 dye-equivalents; active compounds read high; in the data active = max dye-equivalent concentration above about 10 nM; inconclusive = mostly about 1.1 nM to 9.6 nM
4MU fluor: qHTS Assay for Spectroscopic Profiling in 4-MU Spectral Region. max dye-equivalent concentration, M. 59,000 tested, 11% active. compound autofluorescence, 340/450 nm, 4-MU equivalents; active compounds read high; in the data active = max dye-equivalent concentration above about 10 nM; inconclusive = mostly about 1.1 nM to 9.6 nM
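Compounds in 100 mM Tris, pH 8.0, incubated 15 min at room temperature, then fluorescence read at 340 nm excitation/450 nm emission. Signal converted to 4-MU dye-equivalent concentration using an on-plate six-point 4-MU standard curve.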
HADH2 inh: qHTS Assay for Inhibitors of HADH2 (Hydroxyacyl-Coenzyme A Dehydrogenase, Type II) | Potency, µM (top dose mostly 57.1 µM), for inactives: top-dose activity change, negative = inhibition, actives largely listed as inhibitors | 73,000 tested, 3.4% active | AID 886, 2007 | recombinant HADH2, NADH fluorescence, beta-hydroxybutyryl-CoA; also: potency is read from the fitted curve at half-maximal effect; % is scaled to controls: 0 for no effect and ±100 for the full control effect; nearly all actives have a fitted effect of over 60% in size
Target sequence (Q99714 whole entry, looked up, one chain of several): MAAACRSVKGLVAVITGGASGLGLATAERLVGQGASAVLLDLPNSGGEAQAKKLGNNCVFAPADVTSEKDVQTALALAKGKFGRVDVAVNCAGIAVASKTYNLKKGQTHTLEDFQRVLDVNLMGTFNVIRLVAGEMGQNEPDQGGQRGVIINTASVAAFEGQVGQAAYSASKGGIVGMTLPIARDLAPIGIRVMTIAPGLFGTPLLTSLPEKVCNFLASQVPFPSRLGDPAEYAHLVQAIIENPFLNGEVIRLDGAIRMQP
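NADH fluorescence (ex 360/em 450 nm) read every 30 s for 4 min; activity taken as last-minus-first time point difference. Enzyme 20 nM, NAD+ 1 mM, beta-hydroxybutyryl-CoA 90 uM, pH 9.0 Tris buffer.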
AID923: qHTS Assay for Allosteric/Competitive Inhibitors of Caspase-1: Spectroscopic Profiling in AFC Spectral Region | compound fluorescence, AFC spectral region (405/520 nm) | Potency, µM (highest dose often 57.5 µM), inactives show top-dose fluorescence increase, usual class: activators | 75,000 tested, 1.1% active; also: potency is read from the fitted curve at half-maximal effect; 0% is about no effect
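Compound autofluorescence profiled at 405 nm ex/520 nm em during kinetic caspase 1 run (50 nM enzyme, 5 uM Ac-WEHD-AFC, HEPES pH 7.5, 10 mM DTT). Titration up to 57 uM; baseline from regression intercept, normalized to AFC standard curve.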
HSD17B inh: qHTS Assay for Inhibitors of HSD17B4, hydroxysteroid (17-beta) dehydrogenase 4 | 3-hydroxyacyl-CoA dehydrogenase type-2 (Homo sapiens), Q99714 | recombinant HSD17B10, NADH fluorescence kinetic | Potency, µM (highest dose often 57.1 µM), without a hit: top-dose activity change, negative = inhibition, hits mostly inhibitors | 75,000 tested, 7.6% active | AID 893, 2007;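 also: the protocol describes HADH2 (HSD17B10) and not the HSD17B4 of the title; potency is read from the fitted curve at half-maximal effect; % is scaled to controls: 0 for no effect and ±100 for the full control effect; nearly all actives have a fitted effect of over 70% in size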
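Enzyme plus compound, 15 min room temperature; substrate mix added (NAD+ 1 mM, beta-hydroxybutyryl-CoA 90 uM final); plates read kinetically for NADH fluorescence. HADH2 was His-tagged, E. coli-derived, 20 nM.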
CRE-bla Fsk: Cell signaling CRE-BLA (Fsk stim) | 71,000 tested, 2.5% active | AID 662, 2007 | Potency, µM (top dose mostly 38.2 µM), without a hit: top-dose activity change, negative = inhibition, usual class: activators | CHO CRE-bla reporter (cAMP response element driving beta-lactamase), forskolin EC10, beta-lactamase ratio; active = well fitted activation curve with a large enough effect in the signal ratio, with a control signal flat, not every such curve was filed as active; inconclusive = small, poorly fitted or top-dose-only effect, or effect the other way, or a change in a side signal; the % refers to the signal ratio; also: potency is read from the fitted curve at half-maximal effect; % of control where 0% means no effect
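Forskolin analogue NKH 477 at EC10 stimulated CRE-driven beta-lactamase in CHO cells alongside compound dilution series. Beta-lactamase was measured with CCF4, excitation 405 nm, emission ratio 460/530 nm.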
* hit, by the source's call; i = inactive; ? = inconclusive; . = not tested or not shown; [ ] = dose if it differs, or a comment. This is a sample that favours compounds with a hit; in the whole collection about 14% have one here. Unless noted, calls follow the shape of the dose curve; as a rule, active = well fitted curve in the direction sought with a large enough effect; inconclusive = small, poorly fitted or top-dose-only effect, or another doubt; inactive = no such curve, though single readings can be large; an effect the other way counts as inactive or inconclusive.

SMILES	A350 autofl	4MU fluor	HADH2 inh	AID923	HSD17B inh	CRE-bla Fsk
CCc1ccc(N2CSC3=C(C#N)C(c4cccs4)CC(=O)N3C2)cc1 (configuration not stated)	?	i	?	2%	25µM*	1%
O=C(Cc1nc2ccccc2s1)c1ccc(O)cc1O	?	?	?	16%	25µM*	?
CO/N=C(\C(=O)N[C@@H]1C(=O)N2C(C(=O)O)=C(CSc3nc(=O)c(O)nn3C)CS[C@@H]12)c1csc(N)n1	i	i	13µM*	0%	-17%	5%
COc1ccc(C(c2nnnn2C2CCCC2)N2CCC(C)CC2)cc1 (configuration not stated)	i	i	-3%	2%	-2%	2%
CC(O)CO (configuration not stated)	.	.	-3%	1%	1%	-1%
CCCC(C(=O)NC1CCCC1)N(CC1CCCO1)C(=O)c1snc(C(N)=O)c1N (configuration not stated)	1.3e-07M*	1.7e-07M*	-25%	3%	?	3%
Cc1cccc(Nc2nc(N)nc(CN3CCN(c4ccccc4)CC3)n2)c1	i	i	-7%	0%	2%	?
Nc1nc(-c2ccccc2)c(-c2ccccc2)c(-c2nc(N)nc(-c3ccccc3)c2-c2ccccc2)n1	i	i	5%[11.4 µM]	-3%[11.5 µM]	7%[11.4 µM]	-2%[7.6 µM]
COc1ccc2[nH]cc(CCNc3ncnc4ccc(-c5c(C)noc5C)cc34)c2c1	i	i	17%	0%	12%	?
CCCc1cc(=O)n2[nH]c(CCc3ccccc3)nc2n1	?	i	5%	2%	-2%	-5%
O=C(Nc1cccc(F)c1)c1cccc(S(=O)(=O)N2CCOCC2)c1	2.2e-07M*	1.8e-07M*	15%	15%	?	-7%
CCc1ccc2nc(NC(=O)c3ccc4c(=O)[nH]c(CN5CCOCC5)nc4c3)sc2c1	2.5e-08M*	2.5e-08M*	8%	2%	?	-2%
CCn1c(SCC(=O)N2CCCc3ccccc32)nc2ccccc2c1=O	i	i	19%	0%	4%	?
CCOC(=O)c1[nH]c(=O)c2ccccc2c1O	2.7e-08M*	3.1e-08M*	3%	2%	-9%	5%
Cc1n[nH]c(C)c1-c1nc2ccccc2[nH]1	i	i	1%	-2%	2%	-11%
Cc1cc(C)c(-c2cc([C@H](C)O/N=C\[C@@H](C)[C@H](OCc3ccccc3)C(C)C)on2)c(C)c1	.	.	-2%[11.4 µM]	0%[11.5 µM]	5%[11.4 µM]	.
COc1ccc(-c2noc(-c3ccccc3-c3ccccc3)n2)cc1OC	i	i	5%	1%	?	7.9µM*
CO[C@@H]1COC(=O)CCC[C@@H](C)[C@H](OC)COC(=O)[C@H](Cc2ccccc2)NC(=O)C/C=C\[C@H]1C	.	.	12%[11.4 µM]	7%[11.5 µM]	-1%[11.4 µM]	.
CCCC(=O)NCc1nc2ccccc2n1C	1.1e-08M*	1.4e-08M*	-2%	4%	-4%	-19%
O=S(=O)(Nc1ccc(Cl)cc1Cl)c1cc(Cl)ccc1Cl	.	.	-6%	-4%	-14%	.
O=C(NCc1ccccc1)N(Cc1cc2cc3c(cc2[nH]c1=O)OCO3)CC1CCCO1 (configuration not stated)	3.1e-07M*	3.6e-07M*	?	2%	25µM*	4%
COc1ccc(OC)c(-c2nnc(NC(=O)C(C)Sc3nncn3C)s2)c1 (configuration not stated)	.	.	60%	-2%	?	13µM*
CCCn1c(C)nc2c(NC(C)CCCN(CC)CC)nc(C)nc21 (configuration not stated)	.	.	4%	-2%	2%	6%
c1ccc(-c2nnc(CSc3nc4ccccc4[nH]3)o2)cc1	i	i	2%	0%	-2%	?
c1ccc2c(c1)CCN(c1ncnc3c1[nH]c1ccccc13)C2	1.1e-08M*	1e-08M*	.	.	.	.
SMILES	A350 autofl	4MU fluor	HADH2 inh	AID923	HSD17B inh	CRE-bla Fsk
Cc1ccccc1CSc1nc2n(n1)C(c1cccs1)C1=C(CCCC1=O)N2 (configuration not stated)	2.7e-08M*	2.7e-08M*	25µM*	1%	25µM*	7%
COC(=O)c1nc(-c2ccccc2)oc1N(C)C	1.1e-07M*	1.3e-07M*	25µM*	2%	25µM*	?
Cc1ccc(N2CCn3c2nc2c3c(=O)n(CCc3ccccc3)c(=O)n2C)cc1	i	i	8%	0%	4%	13%
O=C(OCC(=O)N1CCOCC1)c1ccc[nH]c1=O	i	i	4%	-1%	-5%	?
N#Cc1nc(-c2ccccc2F)oc1NCCc1ccccn1	?	?	i	-3%	3.2µM*	23%
CCOC(=O)N/N=C1/C[C@@H](O)[C@@H](O)[C@@H]2[C@H]3C(=O)N(c4ccc(F)cc4F)C(=O)[C@@H]3CC[C@H]12	.	.	-7%[11.4 µM]	2%[11.5 µM]	4%[11.4 µM]	.
CCN(CC)S(=O)(=O)c1ccc(/C(O)=C(\C#N)c2nc3ccccc3n2C)cc1	9.5e-08M*	7.3e-08M*	18%	20%	-1%	12%
c1ccc(-c2csc(-c3nc4ccccc4[nH]3)n2)cc1	.	.	.	-2%	7.9µM*	.
COc1ccc(C(=O)N2CCC[C@@]3(CCN(Cc4nccs4)C3)C2)cc1	i	i	13%	2%	3%	-10%
CS(=O)(=O)c1ccc(Cn2c3c(c4cc(F)cc(F)c42)CCC[C@H]3CC(=O)O)cc1	.	.	2%	-3%	40µM*	-4%
O=c1c2ccccc2ncn1Cc1nc2ccccc2s1	i	i	-3%	0%	7%	23%
CCCCNC(=O)c1c(N)n(/N=C/c2ccccn2)c2nc3ccccc3nc12	i	i	5%	0%	1%	-8%
COc1cc2c(cc1OC)-c1cc(NCc3ccccn3)nc(=O)n1CC2	2.3e-07M*	1.7e-07M*	25µM*	3%	32µM*	13µM*
N#CCCSC(=S)[C@H]1CCCC1=N	i	i	6%[11.4 µM]	1%[11.5 µM]	7%[11.4 µM]	-8%[7.6 µM]
Cc1nn(Cc2ccc(Cl)c(Cl)c2)c(C)c1NC(=O)c1cc(-c2ccc3c(c2)OCO3)on1	?	?	-7%	2%	-8%	10µM*
CCOC(=O)CCNC(=O)Nc1ccc2nc(C)n(Cc3ccc(Cl)cc3)c(=O)c2c1	?	i	2%	2%	32µM*	?
Cc1noc2nc(-c3cccs3)cc(-c3nnc4n3CCCCC4)c12	1.3e-05M*	6.5e-06M*	i	4%	3.2µM*	?
Nc1cccc(-c2nc3ccccc3[nH]2)c1	.	.	16µM*	5%	32µM*	1%
COc1ccc(CNc2nc(-c3c(C)noc3C)nc3ccccc23)c(OC)c1	i	i	2%	2%	9%	?
Cc1[nH]n2c(=O)c(C#N)c(-c3ccccc3)nc2c1-c1ccccc1	?	i	-3%	0%	1%	?
COc1ccc(-c2nc(-c3ccncc3)no2)cc1OC	1.8e-08M*	1.9e-08M*	2%	0%	-10%	16%
Cc1ccccc1Cn1c(CN2CCN(C(=O)c3ccco3)CC2)nc2c1c(=O)n(C)c(=O)n2C	.	.	14%	-1%	-22%	?
